Records with an inconclusive call do not appear. Values without a mark were called inactive. The source made the active and inactive calls. The call rests on the fitted dose curve; in most records, active means well fitted inhibition curve with a large enough effect; inconclusive means small, poorly fitted or top-dose-only effect; inactive means no such curve, though single readings can be large or run the other way.

The values below come from PubChem BioAssay (NCATS).
On the % scale 0 is the no-effect control and ±100 the full control effect; potency means the concentration at half of the fitted maximal effect.

Sequence of Cytochrome P450 3A4 (Homo sapiens) (P08684 whole entry, looked up): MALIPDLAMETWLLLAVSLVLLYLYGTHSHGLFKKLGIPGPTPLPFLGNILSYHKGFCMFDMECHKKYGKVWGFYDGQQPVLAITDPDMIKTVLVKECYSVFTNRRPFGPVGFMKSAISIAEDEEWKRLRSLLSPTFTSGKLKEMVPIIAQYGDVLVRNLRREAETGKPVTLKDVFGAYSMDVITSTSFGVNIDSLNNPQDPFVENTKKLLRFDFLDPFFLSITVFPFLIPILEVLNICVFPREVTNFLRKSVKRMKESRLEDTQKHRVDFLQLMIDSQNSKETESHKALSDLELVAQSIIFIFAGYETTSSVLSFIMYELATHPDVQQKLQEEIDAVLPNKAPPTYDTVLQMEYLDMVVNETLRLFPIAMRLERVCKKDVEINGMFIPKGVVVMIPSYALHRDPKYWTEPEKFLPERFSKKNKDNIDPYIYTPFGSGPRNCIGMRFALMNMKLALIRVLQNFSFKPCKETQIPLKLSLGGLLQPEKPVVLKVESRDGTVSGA

The assay has as its target Cytochrome P450 3A4 (Homo sapiens) (UniProt P08684). Nature of the assay: qHTS Assay for Inhibitors and Substrates of Cytochrome P450 3A4 (AID 884). Further: nearly all actives have a fitted effect of over 50% in size. Particulars: recombinant CYP3A4, Luciferin-PPXE luminescence; series mostly up to 57.1 µM; activity change, negative = inhibition: at the top concentration. In a few lines:
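Luminescent readout of luciferin produced by CYP3A4 (20 nM) dealkylation of Luciferin-PPXE, 25 uM (its KM). NADPH-driven reaction ran 60 min at RT after 10 min compound preincubation; data scaled to 57 uM ketoconazole as 100% inhibition.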
(Quantitative high-throughput screening tests each substance at several concentrations.)
With `CCC1=C(OC(=O)N(CC)CC)N2C(=O)OC(=NCCOC)[C@]2(Cc2ccccc2)[C@H]2C1=CC[C@H]1C(=O)N(CC)C(=O)[C@H]12`, the Potency was 5.01 µM (active). `COC(=O)[C@@H]1C[C@@]2(O)[C@@H](O)[C@@H](O)[C@@H](O)C[C@H]2N1C/C=C/c1ccccc1`: the “activity change, negative = inhibition” value is -37.6%. The same measure, in the same setting: then `FC(F)(F)c1cccc(-c2noc(-c3cc(-c4ccccc4)c(C(F)(F)F)s3)n2)c1`, with -19.9%.

On to `CO[C@H]1COC(=O)C/C=C\[C@H](C)[C@@H](NS(=O)(=O)c2ccc(C)cc2)COC(=O)CCC[C@@H]1C`, for which the Potency was 3.98 µM (active). On to `Cn1c(N)c(C(=O)COC(=O)c2cc(C(F)(F)F)nc3ccccc23)c(=O)n(C)c1=O`, for which the “activity change, negative = inhibition” value is 9.74%.

As for `c1ccc(-c2ccc(CN3C[C@@H]4C(c5ccccc5)C5(c6ccccc6)CC4(C5)[C@H]3c3ccccc3)cc2)cc1` (stereo not given in full), the “activity change, negative = inhibition” value was 7.2%. Consider `CCCNC(=O)OC[C@@H]1O[C@H](CCO/N=C(\C)CCC(=O)OC[C@@H]2O[C@H](c3ccccc3)C=C[C@@H]2Oc2ccc(OC)cc2)C=C[C@@H]1Oc1ccc(OC)cc1`, for which the Potency is 5.01 µM (active). Consider `COC(=O)CC1Oc2cc3oc4c5ccccc5oc(=O)c4c3cc2O1` (stereo not given), for which the “activity change, negative = inhibition” value was -0.639%. Take `COC(=O)[C@@H]1C[C@@]2(O)[C@@H](O)[C@@H](O)[C@@H](O)C[C@H]2N1Cc1ccc(C(C)(C)C)cc1`: the Potency was 12.6 µM (active). Consider `O=Cc1ccc(B(O)O)cc1`, for which the “activity change, negative = inhibition” value is -5.49%. On to `COC(=O)c1ccc(C23CC4(C2)[C@H](CN(Cc2ccc(C(F)(F)F)cc2)[C@@H]4c2ccccc2)C3c2ccc(Cl)nc2)cc1` (stereo not given in full), for which the “activity change, negative = inhibition” value was -28.9%. With `Cn1c(-c2nc(-c3ccccc3)cs2)nc2ccccc21`, the Potency is 10 µM (active). For `CCC1=C2CC[C@H]3C(=O)NC(=O)[C@H]3[C@H]2[C@@]2(Cc3ccccc3)C(=NCc3ccccc3)OC(=O)N2C1=O`, the Potency is 6.31 µM (active). In the case of `COC(=O)[C@@H]1C[C@H]2CC[C@H](O)C[C@H]2N1Cc1ccccc1OS(=O)(=O)c1ccc(C)cc1`, the Potency was 2 µM (active). For `O=C1C[C@@H](O)[C@@H](O)[C@H]2[C@@H]3C(=O)N(Cc4ccc5c(c4)OCO5)C(=O)[C@@H]3CC[C@H]12`, the Potency was 3.98 µM (active). As for `CCC1=C(OC(=O)N(CC)CC)N2C(=O)OC(=NCCOC)[C@]2(Cc2ccccc2)[C@H]2C1=CC[C@H]1C(=O)N(C)C(=O)[C@H]12`, the Potency was 7.94 µM (active). With `C#CCCCO/N=C1/C[C@@H](O)[C@@H](O)[C@@H]2[C@@H]3C(=O)N(Cc4ccccc4)C(=O)[C@H]3CC[C@H]12`, the Potency was 3.98 µM (active). Consider `O=C(O)c1cc(C2CC2)nc2ccccc12`, for which the “activity change, negative = inhibition” value is -21.3%. With `CCC1=C(OC(=O)N(CC)CC)N2C(=O)OC(=NCC3CC3)[C@]2(C)[C@H]2C1=CC[C@H]1C(=O)N(CC(=O)OC)C(=O)[C@H]12`, the Potency was 7.94 µM (active). Turning to `OB(O)c1csc2ccccc12`, the “activity change, negative = inhibition” value is -20.3%. As to `COC(=O)C/C=C\[C@@H](C)[C@@H](/C=N\O[C@@H](C)c1cn([C@H]2COC[C@H]2O)nn1)NS(=O)(=O)c1ccc(C)cc1`, the Potency was 3.98 µM (active). As for `O=C(O)c1ccc(NS(=O)(=O)c2ccsc2C(=O)O)cc1`, the “activity change, negative = inhibition” value is -21.7%. With `O=C(O)c1ccc(B(O)O)cc1`, the “activity change, negative = inhibition” value is -3.26%.

Turning to `COC(=O)c1ccc(C23CC4(C2)[C@H](CN(Cc2ccc(-c5ccccc5)cc2)[C@@H]4c2ccccc2)C3c2ccc(C(F)(F)F)cc2)cc1` (stereo not given in full), the “activity change, negative = inhibition” value was -24.4%.

Consider `NC(=O)NCC1CC1`, for which the “activity change, negative = inhibition” value is -15.7%. As for `C#CC(C)OC(=O)C(C)NC(=O)c1ccccc1` (stereo not given), the “activity change, negative = inhibition” value was -13.5%.

For the compound `O=C(O)c1sccc1S(=O)(=O)Nc1ccccc1N1CCCCC1`, the Potency is 15.8 µM (active). In the case of `Cc1cc(N)c2cc(OCCOc3ccc4nc(C)cc(N)c4c3)ccc2n1`, the activity change, negative = inhibition is -0.402% [at 11.4 µM]. On to `Cc1csc(B(O)O)c1`, for which the “activity change, negative = inhibition” value is -26.3%. As for `CCC1=C(OC(=O)N(CC)CC)N2C(=O)OC(=NCC3CC3)[C@]2(C)[C@H]2C1=CC[C@H]1C(=O)N(c3ccccc3)C(=O)[C@H]12`, the Potency was 3.16 µM (active). For the compound `OB(O)c1ccc(Cl)s1`, the “activity change, negative = inhibition” value was -11.6%. Still for that read-out and setting: next, `COC(=O)[C@@H]1C[C@@]2(O)[C@@H](O)[C@@H](O)[C@@H](O)C[C@H]2N1Cc1ccc(-c2ccccc2)cc1`: -15.1%. In the case of `FC(F)(F)c1ccc(CN2C[C@@H]3C(c4ccc(Cl)nc4)C4(c5cccnc5)CC3(C4)[C@H]2c2ccccc2)cc1` (stereo not given in full), the Potency is 15.8 µM (active). `COC(=O)CC1Oc2cc3oc4c(c3cc2O1)C(=O)CC(C)(C)C4` (stereo not given): the “activity change, negative = inhibition” value was 16.3%. The same measure, in the same setting: then `COC(=O)[C@@H]1C[C@@]2(O)[C@@H](O)[C@@H](O)[C@@H](O)C[C@H]2N1Cc1ccc(Cl)cc1`, with -7.3%.
